# Test results from the supplement of paper PMC12282887.
# ± gives the standard deviation of the averaged measurements.
# Assays:
# Experiment in all cases: promoter activity interaction Z-score (Lux/OD deviation from empty-vector control); higher = stronger promoter induction by the compound
# [1] = test system: E. coli BW25113 acrABp lux reporter
# In short: (§1)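 E. coli BW25113 (wild type or marA, soxS or rob deletion) carrying low-copy luxCDABE promoter reporters grew in 40 µl LB Lennox in 384-well plates at 37°C. Each compound was tested at four 1:2 dilutions in biological duplicates. OD600 and luminescence were read every 30 min for 12 h. Areas were taken over 0–8 h (wild type) or 1–9 h (mutants), and wells below 10% of median growth area were removed. The score is the Z-transformed residual of growth-normalised luminescence fitted against the empty-vector control.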
# [2] = test system: E. coli BW25113 micFp lux reporter
# In short: as §1
# [3] = test system: E. coli BW25113 ompFp lux reporter
# In short: as §1
# [4] = test system: E. coli BW25113 robp lux reporter
# In short: as §1
# [5] = test system: E. coli BW25113 soxSp lux reporter
# In short: as §1
# [6] = test system: E. coli BW25113 tolCp lux reporter
# In short: as §1
# [7] = 0.011 µg/ml, genetic background: wild type
# [8] = 0.011 µg/ml, genetic background: ΔmarA
# [9] = 0.011 µg/ml, genetic background: Δrob
# [10] = 0.011 µg/ml, genetic background: ΔsoxS
# [11] = 0.023 µg/ml, genetic background: wild type
# [12] = 0.023 µg/ml, genetic background: ΔmarA
# [13] = 0.023 µg/ml, genetic background: Δrob
# [14] = 0.023 µg/ml, genetic background: ΔsoxS
# [15] = 0.046 µg/ml, genetic background: wild type
# [16] = 0.046 µg/ml, genetic background: ΔmarA
# [17] = 0.046 µg/ml, genetic background: Δrob
# [18] = 0.046 µg/ml, genetic background: ΔsoxS
# [19] = 0.091 µg/ml, genetic background: wild type
# [20] = 0.091 µg/ml, genetic background: ΔmarA
# [21] = 0.091 µg/ml, genetic background: Δrob
# [22] = 0.091 µg/ml, genetic background: ΔsoxS
structure (smiles),measurement,setting,value
C[C@@H]1O[C@@H]1P(=O)(O)O [Fosfomycin],promoter activity interaction Z-score,[1]; [7],-0.0514 ± 0.17
same,promoter activity interaction Z-score,[1]; [8],0.0429 ± 0.25
same,promoter activity interaction Z-score,[1]; [9],0.201 ± 0.24
same,promoter activity interaction Z-score,[1]; [10],-0.0843 ± 0.31
same,promoter activity interaction Z-score,[1]; [11],0.134 ± 0.25
same,promoter activity interaction Z-score,[1]; [12],0.445 ± 0.43
same,promoter activity interaction Z-score,[1]; [13],0.174 ± 0.14
same,promoter activity interaction Z-score,[1]; [14],-0.242 ± 0.29
same,promoter activity interaction Z-score,[1]; [15],-0.142 ± 0.12
same,promoter activity interaction Z-score,[1]; [16],-0.284 ± 0.14
same,promoter activity interaction Z-score,[1]; [17],0.229 ± 0.37
same,promoter activity interaction Z-score,[1]; [18],0.118 ± 0.17
same,promoter activity interaction Z-score,[1]; [19],1.76 ± 0.8
same,promoter activity interaction Z-score,[1]; [20],2.58 ± 0.66
same,promoter activity interaction Z-score,[1]; [21],1.15 ± 0.18
same,promoter activity interaction Z-score,[1]; [22],0.198 ± 1.3
same,promoter activity interaction Z-score,[2]; [7],-0.227 ± 0.25
same,promoter activity interaction Z-score,[2]; [8],0.053 ± 0.061
same,promoter activity interaction Z-score,[2]; [9],-0.0521 ± 0.036
same,promoter activity interaction Z-score,[2]; [10],-0.3 ± 0.065
same,promoter activity interaction Z-score,[2]; [11],-0.0683 ± 0.18
same,promoter activity interaction Z-score,[2]; [12],0.0385 ± 0.078
same,promoter activity interaction Z-score,[2]; [13],-0.0229 ± 0.046
same,promoter activity interaction Z-score,[2]; [14],-0.31 ± 0.0043
same,promoter activity interaction Z-score,[2]; [15],-0.471 ± 0.25
same,promoter activity interaction Z-score,[2]; [16],-0.104 ± 0.084
same,promoter activity interaction Z-score,[2]; [17],-0.121 ± 0.023
same,promoter activity interaction Z-score,[2]; [18],0.017 ± 0.027
same,promoter activity interaction Z-score,[2]; [19],0.578 ± 0.33
same,promoter activity interaction Z-score,[2]; [20],-0.163 ± 0.034
same,promoter activity interaction Z-score,[2]; [21],-0.0601 ± 0.12
same,promoter activity interaction Z-score,[2]; [22],-0.264 ± 0.2
same,promoter activity interaction Z-score,[3]; [7],0.269 ± 0.034
same,promoter activity interaction Z-score,[3]; [8],0.352 ± 0.034
same,promoter activity interaction Z-score,[3]; [9],-0.181 ± 0.21
same,promoter activity interaction Z-score,[3]; [10],0.154 ± 0.62
same,promoter activity interaction Z-score,[3]; [11],0.162 ± 0.32
same,promoter activity interaction Z-score,[3]; [12],0.534 ± 0.28
same,promoter activity interaction Z-score,[3]; [13],0.297 ± 0.084
same,promoter activity interaction Z-score,[3]; [14],-0.146 ± 0.43
same,promoter activity interaction Z-score,[3]; [15],-0.707 ± 0.057
same,promoter activity interaction Z-score,[3]; [16],0.0141 ± 0.47
same,promoter activity interaction Z-score,[3]; [17],0.161 ± 0.65
same,promoter activity interaction Z-score,[3]; [18],0.414 ± 0.21
same,promoter activity interaction Z-score,[3]; [19],3.07 ± 0.41
same,promoter activity interaction Z-score,[3]; [20],3.8 ± 2.2
same,promoter activity interaction Z-score,[3]; [21],2.55 ± 1.5
same,promoter activity interaction Z-score,[3]; [22],2.08 ± 5
same,promoter activity interaction Z-score,[4]; [7],0.505 ± 0.043
same,promoter activity interaction Z-score,[4]; [8],0.245 ± 0.25
same,promoter activity interaction Z-score,[4]; [9],0.133 ± 0.36
same,promoter activity interaction Z-score,[4]; [10],0.554 ± 0.71
same,promoter activity interaction Z-score,[4]; [11],0.0622 ± 0.91
same,promoter activity interaction Z-score,[4]; [12],0.483 ± 0.81
same,promoter activity interaction Z-score,[4]; [13],0.389 ± 0.11
same,promoter activity interaction Z-score,[4]; [14],1.15 ± 1.3
same,promoter activity interaction Z-score,[4]; [15],-0.338 ± 0.75
same,promoter activity interaction Z-score,[4]; [16],-0.357 ± 0.2
same,promoter activity interaction Z-score,[4]; [17],0.416 ± 0.18
same,promoter activity interaction Z-score,[4]; [18],1.3 ± 1
same,promoter activity interaction Z-score,[4]; [19],-0.301 ± 0.048
same,promoter activity interaction Z-score,[4]; [20],0.127 ± 0.3
same,promoter activity interaction Z-score,[4]; [21],-0.752 ± 0.35
same,promoter activity interaction Z-score,[4]; [22],-0.158 ± 0.9
same,promoter activity interaction Z-score,[5]; [7],0.228 ± 0.36
same,promoter activity interaction Z-score,[5]; [8],0.2 ± 0.11
same,promoter activity interaction Z-score,[5]; [9],-0.0473 ± 0.12
same,promoter activity interaction Z-score,[5]; [10],0.164 ± 0.072
same,promoter activity interaction Z-score,[5]; [11],-0.175 ± 0.12
same,promoter activity interaction Z-score,[5]; [12],0.188 ± 0.14
same,promoter activity interaction Z-score,[5]; [13],-0.154 ± 0.05
same,promoter activity interaction Z-score,[5]; [14],0.0176 ± 0.14
same,promoter activity interaction Z-score,[5]; [15],-0.307 ± 0.09
same,promoter activity interaction Z-score,[5]; [16],0.119 ± 0.16
same,promoter activity interaction Z-score,[5]; [17],0.0235 ± 0.023
same,promoter activity interaction Z-score,[5]; [18],0.138 ± 0.19
same,promoter activity interaction Z-score,[5]; [19],-0.0128 ± 0.14
same,promoter activity interaction Z-score,[5]; [20],0.0924 ± 0.018
same,promoter activity interaction Z-score,[5]; [21],-0.135 ± 0.043
same,promoter activity interaction Z-score,[5]; [22],0.657 ± 0.49
same,promoter activity interaction Z-score,[6]; [7],-0.233 ± 0.12
same,promoter activity interaction Z-score,[6]; [8],-0.202 ± 0.12
same,promoter activity interaction Z-score,[6]; [9],-0.412 ± 0.27
same,promoter activity interaction Z-score,[6]; [10],-0.149 ± 0.38
same,promoter activity interaction Z-score,[6]; [11],-0.358 ± 0.5
same,promoter activity interaction Z-score,[6]; [12],0.891 ± 0.16
same,promoter activity interaction Z-score,[6]; [13],-0.173 ± 0.68
same,promoter activity interaction Z-score,[6]; [14],0.35 ± 0.7
same,promoter activity interaction Z-score,[6]; [15],-1.79 ± 0.32
same,promoter activity interaction Z-score,[6]; [16],-0.292 ± 0.4
same,promoter activity interaction Z-score,[6]; [17],-0.445 ± 0.36
same,promoter activity interaction Z-score,[6]; [18],0.22 ± 0.3
same,promoter activity interaction Z-score,[6]; [19],-0.204 ± 0.16
same,promoter activity interaction Z-score,[6]; [20],-0.347 ± 0.15
same,promoter activity interaction Z-score,[6]; [21],-0.366 ± 0.71
same,promoter activity interaction Z-score,[6]; [22],-0.266 ± 0.13
